Measurements reported in PubChem BioAssay AID2625 (National Center for Advancing Translational Sciences (NCATS), 2010).
Results filed as inconclusive are left out. The call rests on the fitted dose curve; in most records, active means well fitted curve in the direction sought with a large enough effect; inconclusive means small, poorly fitted or top-dose-only effect, or effect the other way, or another doubt; inactive means no such curve, though single readings can be large or run the other way.

These compounds were tested against Pyruvate kinase PKLR (Homo sapiens) (UniProt P30613) (assay: Secondary LDH Assay for Activators of Human Liver Pyruvate Kinase: for Probe SAR). Settings: purified hPK-L, LDH-coupled NADH fluorescence kinetic; series mostly up to 58.2 µM; activity change, positive = activation: at the top concentration.
Procedure, shortened: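 Kinetic LDH-coupled read-out: NADH fluorescence loss followed every 30 s for 3–6 min gave initial rates. Reaction: 10 nM human liver PK, 0.1 mM PEP, 4 mM ADP, 0.2 mM NADH, 50 mM Tris-Cl pH 8.0; activation normalised to fructose-bis-phosphate.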
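Further: 0% = uninhibited enzyme rate and 100% = full activation by fructose bisphosphate.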

Chain of Pyruvate kinase PKLR (Homo sapiens) (P30613 whole entry, looked up): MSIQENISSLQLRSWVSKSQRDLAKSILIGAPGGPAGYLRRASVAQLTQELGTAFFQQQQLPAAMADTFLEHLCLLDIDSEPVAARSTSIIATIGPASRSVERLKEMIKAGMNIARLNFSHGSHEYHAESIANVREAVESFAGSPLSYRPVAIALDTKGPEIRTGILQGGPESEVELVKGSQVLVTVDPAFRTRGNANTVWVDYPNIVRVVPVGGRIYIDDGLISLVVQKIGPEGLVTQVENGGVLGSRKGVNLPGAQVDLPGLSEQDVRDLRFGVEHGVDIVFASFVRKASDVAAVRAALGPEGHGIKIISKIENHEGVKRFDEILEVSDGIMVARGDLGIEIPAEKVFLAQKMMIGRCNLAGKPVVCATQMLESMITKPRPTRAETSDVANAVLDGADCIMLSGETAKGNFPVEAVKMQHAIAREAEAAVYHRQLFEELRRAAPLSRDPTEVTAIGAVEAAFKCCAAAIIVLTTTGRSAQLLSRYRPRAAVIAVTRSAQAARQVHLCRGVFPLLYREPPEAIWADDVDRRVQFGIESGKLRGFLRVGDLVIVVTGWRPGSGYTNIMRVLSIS

Activity change, positive = activation, inactive:
O=S1(=O)N=C(Oc2ccccc2Cl)c2ccccc21 14.9%
Cc1cc(N2C(=O)c3ccccc3C2=O)no1 -3.11%
Cc1ccc(NS(=O)(=O)c2ccc3c(c2)CCC(=O)N3)cc1 10.1%
Cc1ccc(NS(=O)(=O)c2ccc3c(c2)CCC(=O)N3)cc1F -11.2%
O=C1CCc2cc(S(=O)(=O)Nc3ccc(-c4ccccc4)cc3)ccc2N1 7.77%
CSc1cc2c(s1)c1cnn(Cc3cccc(O)c3)c(=O)c1n2C 7.48%
Cc1ccc(N(C)S(=O)(=O)c2ccc3c(c2)CCC(=O)N3)cc1C 7.04%
Cc1ccc(NS(=O)(=O)c2ccc3ccccc3c2)cc1C 20.6%
COc1cccc(N2C(=O)c3ccccc3C2=O)n1 -2.51%
Cc1ccc(NS(=O)(=O)c2ccc3c(c2)N(C)C(=O)CO3)cc1C -4.36%
Cc1ccc(Cl)cc1NS(=O)(=O)c1cc2c(cc1F)NC(=O)CC2 26.2%
CN=c1nc(-c2ccccc2)n(-c2ccccc2)s1 9.26%
O=C1CCc2cc(S(=O)(=O)Nc3ccccn3)ccc2N1 -13.7%
Cc1ccc2nc(-c3ccc(C)o3)c(Nc3ccc4c(c3)OCO4)n2c1 4.65%
Cc1nc(-c2ccc(S(=O)(=O)Nc3ccc(C)c(C)c3)s2)cs1 12.5%
Cc1ccc(NS(=O)(=O)c2cc3c(cc2N2CCCCC2)NC(=O)CC3)cc1C -20.5%
CCNc1cccc(S(=O)(=O)N2CCN(S(=O)(=O)c3ccc4c(c3)OCCO4)CC2)c1 -8.22%
Cc1ccc(NS(=O)(=O)c2cc3c(cc2Cl)NC(=O)CO3)cc1C 3.53%
N#Cc1ccc(NS(=O)(=O)c2ccc3c(c2)CCC(=O)N3)cc1 -11.8%
